# Only some compounds are listed: those with a hit (about 27% of all), similar ones and a draw of the others.
# CYP2C9 act: increases human cytochrome P450 2C9 activity | AID 1024 | P11712 | 96,000 tested, 1.4% active | activation factor at 5 µM | recombinant CYP2C9, luciferin-H conversion, luminescence; active compounds read high; factor 1 = untreated enzyme, 0 = blocked;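 active means activation factor of 2 or more for CYP2C9 at a 5 µM dose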;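 further: 0 = sulfaphenazole-blocked wells and 1 = vehicle-only wells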
# Target sequence (P11712 whole entry, looked up): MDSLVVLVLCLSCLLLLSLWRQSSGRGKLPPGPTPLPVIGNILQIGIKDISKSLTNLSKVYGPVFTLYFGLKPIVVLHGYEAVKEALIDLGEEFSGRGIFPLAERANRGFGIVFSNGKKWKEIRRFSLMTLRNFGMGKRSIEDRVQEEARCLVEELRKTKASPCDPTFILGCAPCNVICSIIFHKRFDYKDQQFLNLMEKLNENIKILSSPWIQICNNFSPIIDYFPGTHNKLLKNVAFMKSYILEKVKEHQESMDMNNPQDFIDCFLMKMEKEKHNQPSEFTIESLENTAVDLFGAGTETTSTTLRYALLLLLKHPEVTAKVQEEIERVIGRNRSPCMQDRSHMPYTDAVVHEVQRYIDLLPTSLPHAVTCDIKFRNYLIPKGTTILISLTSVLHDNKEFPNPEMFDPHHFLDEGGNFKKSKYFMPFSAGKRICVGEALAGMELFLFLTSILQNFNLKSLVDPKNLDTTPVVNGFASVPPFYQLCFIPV
# CYP2C19 inhib: human CYP2C19 inhibition. inhibition, % at 5 µM. CYP2C19 Supersomes, luciferin-H EGE luminescence, 30 min. 96,000 tested, 21% active. P33261;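 active means CYP2C19 inhibition above a set limit at 5 µM in the primary screen, cut at about 50% in these data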;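 further: plate controls were negative control wells for no effect and 2.5 mM tranylcypromine positive control for full effect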
# CYP2C9 inhib: inhibitors of human CYP2C9 | CYP2C9 Supersomes, luciferin-H conversion, luminescence | inhibition, % at 5 µM | 96,000 tested, 20% active;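 active means blocking of liver enzyme CYP2C9 beyond about 50% at 5 µM, limit read from the data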
# Cav32 inh: inhibitors of human Cav3.2 T-type calcium channel | AID 449739 | 100,000 tested, 4% active | Cav3.2-expressing cells, Fluo-4 calcium fluorescence FDSS; active compounds read low | B-score at 10 µM | O95180;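 active means single-dose well whose peak fluorescence ratio is a statistical outlier from its plate by either plate-standardised score or position-corrected B-score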
# CYP2C19 act: cytochrome P450 2C19 (human) activation; recombinant CYP2C19, luciferin-H EGE luminescence; active compounds read high; 0 = fully inhibited enzyme, 1 = untreated enzyme; P33261; AID 1025; activation factor at 5 µM; 96,000 tested, under 10 active;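 active means activation factor of at least 2 at 5 µM in the primary screen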;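 further: 0 = wells with 2.5 mM tranylcypromine and 1 = vehicle-only wells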
# Active calls of the source: *; / = no result shown.
SMILES,CYP2C9 act,CYP2C19 inhib,CYP2C9 inhib,Cav32 inh,CYP2C19 act
O=C1CC(c2ccc(Cl)cc2)CC(O)=C1C=NCc1ccc(Cl)c(Cl)c1 (centres undefined),0.6,20,40,-0.078,0.8
Cc1cccc2cc(CN(Cc3nnnn3C3CCCCC3)C3CCCC3)c3nnnn3c12,/,/,/,-0.71,/
Cc1ccc(N(CN2C(=O)NC(C)(C)C2=O)CN2C(=O)NC(C)(C)C2=O)cc1,1,51*,-3,1.1,0.5
O=C(CSc1n[nH]c(-c2ccccc2)n1)c1ccc(O)c(O)c1,0.4,64*,56*,0.23,0.4
Cc1ccc(S(=O)(=O)NC(=O)c2ccc(Br)o2)cc1,/,/,/,0.25,/
COC(=O)[C@H](Cc1ccccc1)NC(=O)NCCC1=CCCCC1,0.4,69*,62*,-0.64,0.3
COC(=O)c1cc2oc(C)cc2n1CC(=O)N(C)c1ccccc1,0.8,64*,19,0.78,0.4
O=C(CN1C(=O)c2cccc3cccc1c23)N1CCc2ccccc2C1,1.8,64*,-78,-0.29,0.4
CN1CCN(C(=O)c2ccccc2-c2nc(-c3ccc(Cl)cc3)no2)CC1,0.4,27,56*,-0.33,0.7
Cn1c(SCC(=O)NC(C)(C)C)nnc1-c1ccc(C(C)(C)C)cc1,0.5,18,53*,0.84,0.8
COc1cccc(CNC(=O)CCn2c(=O)oc3ccccc32)c1,1.2,58*,-21,/,0.4
Clc1ccc(CSc2nncn2-c2ccccn2)cc1,0.9,68*,7,0.83,0.3
Cc1[nH]c2ccccc2c1C(=O)COC(=O)C1CC(=O)N(Cc2ccccc2)C1 (centres undefined),0.3,78*,67*,-1.1,0.2
CCC1CCCCN1C(=O)Cn1c(C(=O)OC)cc2ccsc21 (centres undefined),0.6,53*,38,-0.34,0.5
C=CCNCC#CCOc1ccc(OC)cc1,0.9,76*,13,1.2,0.2
COc1ccc(OC)c(S(=O)(=O)N(C)CC(=O)Nc2cc(Cl)ccc2OC)c1,/,/,/,-1.2,/
O=C(CCN1CCC(c2ccccc2)C1)c1cccs1 (centres undefined),0.8,78*,25,0.75,0.2
CCOC(=O)Cn1c(CN(C)Cc2ccccc2)nc2c1c(=O)n(C)c(=O)n2C,/,/,/,-0.59,/
O=C(CSc1nnc(CNc2ccccc2)o1)N1CCc2ccccc21,1.1,12,-10,0.41,0.9
Cc1cc(C)c(C)c(S(=O)(=O)Nc2ccccc2C(=O)NCCCn2ccnc2)c1C,0,99*,98*,-0.4,0
CCc1nnc(NC(=O)CSc2nnc(-c3ccoc3C)n2-c2cccc(C)c2)s1,0.5,37,54*,-2.1,0.6
O=C(O)Cn1c2c(c3ccccc31)CCCC2,0.9,3,11,-0.71,1
C=CCn1nnnc1SCC(=O)Nc1ccccc1C(=O)OC,0.6,91*,42,-0.072,0.1
CCCNC(=O)c1ccc2c(c1)C1C3CCC(C3)C1C(c1ccccc1)N2 (centres undefined),0,89*,100*,-5*,0.1
COc1ccc(NC(=O)Cn2nnc(-c3ccccc3NC(=O)c3ccco3)n2)cc1,0.7,17,25,0.018,0.8
SMILES,CYP2C9 act,CYP2C19 inhib,CYP2C9 inhib,Cav32 inh,CYP2C19 act
COCCn1cc(C(=S)N2CCOCC2)c2ccccc21,1.3,-5,-33,1.3,1.1
COCCNc1oc(-c2ccccc2Cl)nc1C#N,0.3,88*,69*,0.64,0.1
Cc1c(C(=O)NCc2ccc3c(c2)OCO3)oc2ccccc12,/,/,/,-5.6*,/
CCOC(=O)C1CCCN(CC(=O)Nc2c(C(=O)OC)[nH]c3ccc(Br)cc23)C1 (centres undefined),0.4,52*,58*,-4.3*,0.5
Cc1c(C(=O)Nc2ccncc2)oc2c1C(=O)CC(C)(C)C2,0.1,99*,94*,0.6,0
CCOc1ccc2nc(SCC(=O)Nc3ncccn3)[nH]c2c1,1,0,4,/,1
Fc1ccc(C2CC(c3ccc(F)cc3)n3ncnc3N2)cc1 (centres undefined),0.3,97*,69*,-0.52,0
CCCc1nnc(N2C(=O)c3cccc4cccc(c34)C2=O)s1,3*,-8,-203,0.37,1.1
Nc1nc2n(n1)C(c1cccs1)CC(c1ccc(Br)cc1)N2 (centres undefined),0.7,66*,27,0.24,0.3
Clc1cccc(Cl)c1-c1nnc2cccc(Cl)n12,/,/,/,1.1,/
Fc1ccc(CSc2nnc(-c3cccnc3)n2Cc2ccco2)cc1,0.7,36,32,1.7,0.6
CCCc1c(C)[nH]c2ccccc2c1=O,3.2*,-6,-224,0.54,1.1

# Bioassay records (PubChem)
